In PubChem BioAssay (NCI):
About 79,000 compounds went through this panel and 15% of them were active in at least one assay; those are over-represented in the sample as a whole. Cut-off read from the data, not from the text of the source: active = growth inhibition above about 70%; inactive = the rest.

Key:
[1] = NCI Yeast Anticancer Drug Screen. Data for the rad50 strain (AID 155);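 note: 0% = growth of vehicle-only cultures of the same strain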; conditions: S. cerevisiae rad50 strain growth inhibition; at 50.0 µM; hits give high values
Procedure, shortened: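 Vehicle-treated cultures provide the reference for the growth inhibition reported for compound-exposed, repair-deficient yeast.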

[2] = NCI Yeast Anticancer Drug Screen. Data for the mec2-1 strain (AID 157); conditions: S. cerevisiae mec2-1 strain, at 50.0 µM, hits give high values
Procedure, shortened: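 Strain: mec2-1 (DNA repair/cell cycle alteration). Compound exposure, then growth measured; inhibition expressed relative to vehicle.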

[3] = NCI Yeast Anticancer Drug Screen. Data for the sgs1 mgt1 strain (AID 161);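 note: 0% = growth of cultures given vehicle only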; conditions: S. cerevisiae sgs1 mgt1 strain, at 50.0 µM, hits give high values
Procedure, shortened: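 Genetically altered yeast, compound exposure, growth inhibition relative to vehicle.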

[4] = NCI Yeast Anticancer Drug Screen. Data for the cln2 rad14 strain (AID 165);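 note: 0% = growth equal to vehicle treated cultures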; conditions: S. cerevisiae cln2 rad14 strain, at 50.0 µM, hits give high values
Procedure, shortened: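 Compounds are applied to the cln2 rad14 yeast strain, and growth is then compared with that of vehicle-treated cultures to give inhibition.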

[5] = NCI Yeast Anticancer Drug Screen. Data for the bub3 strain (AID 167); conditions: S. cerevisiae bub3 mutant strain, at 50.0 µM, hits give high values
Procedure, shortened: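 Mutant yeast screening strain plus compound; vehicle-treated cultures serve as the 0% inhibition reference.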

[6] = NCI Yeast Anticancer Drug Screen. Data for the mlh1 rad18 strain (AID 175); conditions: S. cerevisiae mlh1 rad18 strain growth inhibition; at 50.0 µM; hits give high values
Procedure, shortened: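 Read-out is yeast growth inhibition, calculated against vehicle-only controls. The compound was applied to a strain engineered with DNA damage repair alterations.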

Measured: growth inhibition

COc1c(NC(=O)c2ccc([N+](=O)[O-])cc2)cccc1[N+](=O)[O-]
inactive: [1] 0.45% | [2] 14.3% | [3] 5.1% | [4] -0.2% | [5] 32.2% | [6] 20.4%

Nc1nc(Cl)nc(Cl)c1N
inactive: [1] -21.9% | [2] 7.1% | [3] -17.3% | [4] -23.4% | [5] -8.95% | [6] -2.95%

Cn1c(N)cc(=O)nc1N
inactive: [1] -7.55% | [2] 2.05% | [3] 6.2% | [4] 10.7% | [5] -1% | [6] 8.2%

NC(CC(=O)O)c1ccc(Cl)cc1 (stereo not given)
inactive: [1] -22.5% | [2] -23.3% | [3] -14.4% | [4] -8.3% | [5] 0.3% | [6] 7%

CCCCCCCCCCCCCCCCCC(=O)Nc1nc(N)nc(N)n1
inactive: [1] 11.1% | [2] 15.1% | [3] 3.6% | [4] 18.6% | [5] -5.15% | [6] 6.15%

CCOC(=O)c1cc2c(C(=O)c3ccc([N+](=O)[O-])cc3)c(C(C)=O)ccc2[nH]1
inactive: [1] 3.15% | [2] -0.45% | [3] -1.2% | [4] -3.55% | [5] 19% | [6] -45.6%

O=C(Cc1nc2ccc(Cl)cc2[nH]c1=O)c1ccncc1
inactive: [1] -2.8% | [2] -11.6% | [3] -3.55% | [4] 8.1% | [5] -24.1% | [6] 20.8%

O=C(O)Cc1n[nH]c(=O)c2ccccc12
inactive: [1] -21.1% | [2] -5.2% | [3] -0.45% | [4] -2.75% | [5] -25.9% | [6] -7.7%

Cc1ccc(C(=O)CCC(=O)OCC(=O)c2ccc(-c3ccccc3)cc2)cc1
inactive: [1] -7.95% | [2] 11.3% | [3] -1% | [4] 14.8% | [5] -6% | [6] -20.1%

CCCCn1c(-c2ccccc2)cs/c1=N\N=C1C=C(C(C)(C)C)C(=O)C(C(C)(C)C)=C1
inactive: [1] 12.2% | [2] -13.9% | [3] 0.05% | [4] -35.2% | [5] -16.9% | [6] 16.9%

O=C1C(OC(=O)c2ccccc2)=C(c2ccc(O)cc2)C(=O)C(OC(=O)c2ccccc2)=C1c1ccc(O)cc1
inactive: [1] 24.1% | [2] 0.45% | [3] 5.55% | [4] 9.75% | [5] 17.2% | [6] -44.6%

CCCCC(CC)CCC(O)CC(C)C (stereo not given)
inactive: [1] -10.2% | [2] -11.3% | [3] 14.6% | [4] 10.8% | [5] 13.8% | [6] 5.25%

Cn1c(=O)c2c(nc(OC3CCCCC3)n2C)n(C)c1=O
inactive: [1] 14.1% | [2] -1.3% | [3] 29.4% | [4] 26.1% | [5] 57.5% | [6] -2.95%

CC(N)C(C)Cc1ccccc1 (stereo not given)
inactive: [1] -20.2% | [2] -21.4% | [3] -19.7% | [4] 65.7% | [5] -31.9% | [6] -14.6%

CC(C)N(CCN1CCCCC1)c1ccccn1
inactive: [1] -0.9% | [2] 18.2% | [3] 7.2% | [4] -75.5% | [5] 10.3% | [6] 14.9%

COc1ccc(C2CC(=O)N(CC(=O)O)C(=O)C2)cc1
inactive: [1] 13.9% | [2] 14.8% | [3] 8.3% | [4] -17% | [5] -9.4% | [6] 7.55%

CC1CCC(Oc2nc3c(c(=O)n(C)c(=O)n3C)n2C)CC1 (stereo not given)
inactive: [1] -4.75% | [2] -2.85% | [3] -14.8% | [4] 2% | [5] -8.7% | [6] -12.5%

CC(=O)Nc1ccc(Cc2ccc(O)cc2)cc1
inactive: [1] 1.55% | [2] 6.65% | [3] -3.75% | [4] -31.1% | [5] -3.55% | [6] -1.45%

COc1cc(C)c(C2NC(=O)c3ccccc3N2)cc1C (stereo not given)
inactive: [1] 10.1% | [2] 2.8% | [3] -10.1% | [4] 17.4% | [5] -2.55% | [6] -4.55%

CCOC(=O)c1c(SC(=O)c2ccc(OC)cc2)n(-c2ccccc2)c(=S)n(-c2ccccc2)c1=O
inactive: [1] 16.2% | [2] 0.75% | [3] 3.75% | [4] 8.55% | [5] 16.8% | [6] 12.8%
